# Source: PubChem BioAssay (NCI)
# The panel holds about 83,000 compounds, 20% with a hit somewhere; the sample as a whole holds those more often.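 Single-dose data. Exposure time 48 hours. Values below 10 considered active.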 The source made the active and inactive calls.
# System: MDA-MB-468 breast
# Assay: NCI-60 one-dose screen, 48 h (100 = growth as untreated, 0 = no growth, -100 = all killed)
# Settings: 10 µM unless noted
row,SMILES,growth
1,CCN(C(=O)CCl)C(C)(C)C(SSSC(c1ccc(Cl)cc1)C(C)(C)N(CC)C(=O)CCl)c1ccc(Cl)cc1 (stereo not given),5.76% (active)
2,Nc1c(C(=O)Nc2ccccc2)sc2nc3c(cc12)C(O)CCC3 (stereo not given),51.6% (inactive)
3,COc1cc(C2=NN(C(C)=O)C(c3ccc(OC(C)=O)cc3OC(C)=O)O2)c(OC(C)=O)c2ccccc12 (stereo not given),-9.39% (active)
4,COc1ccc(C2c3cccn3-c3ccccc3N2C(C)=O)cc1 (stereo not given),93.9% (inactive)
5,COc1cccc(NCc2nnc(Nc3ccc(Cl)cc3)c3ccccc23)c1,-21.9% (active)
6,O=C1OCC2=C1C(c1ccc(Cl)c(Cl)c1)c1cc3c(cc1N2CCO)OCCO3 (stereo not given),23.5% (inactive)
7,CCc1cc(C)cc(O)c1,94.7% (inactive)
8,COc1ccc2nc(-c3ccc(Cl)cc3)cc(C(=O)N3N=C(c4ccc(N)cc4)CC3c3ccccc3)c2c1 (stereo not given),30.9% (inactive)
9,N#C/C(=C\c1ccc([N+](=O)[O-])cc1)n1nnc2cc(F)c(F)cc21,-40% (active)
10,O=[N+]([O-])c1ccc(S(=O)(=O)N2CCN(c3ccnc4cc(Cl)ccc34)CC2)c([N+](=O)[O-])c1,82.7% (inactive)
11,Cc1ccc(C2=Nc3c(ccc4c(C)c(C)c(=O)oc34)OC2)cc1,113% (inactive)
12,Nc1nc(Cl)nc2c1ncn2C1O[C@H](CO)[C@@H](O)[C@@H]1F (stereo not given in full),5.22% (active)
13,S=C(Cc1ccccc1)N1CCN(c2ccccc2Cl)CC1,101% (inactive)
14,COc1ccc2c(c1)NC(=O)CN2c1nc(C)nc2ccccc12,9.26% (active)
15,C[C@H]1[C@H]2[C@H]3CC[C@@H]4[C@@]5(C)CC[C@H](O)C(C)(C)[C@@H]5CC[C@@]4(C)[C@]3(C)CC[C@]23CO[C@]1(C)[C@@H](C(=O)/C=C\c1ccco1)C3,19.3% (inactive)
16,Cc1cn(C(=O)/C(Cl)=C(/Cl)C(=O)O)c2ccccc12,108% (inactive)
17,Fc1ccc2nc(-c3cc(-c4ccc5c(c4)OCO5)n[nH]3)[nH]c2c1,46.7% (inactive)
18,C=CCNc1ccccc1,108% (inactive)
19,COc1cc2ncnc(-n3ncc4cc(NC(=O)Nc5ccc(Cl)c(C)c5)ccc43)c2cc1OC,93.6% (inactive)
20,COc1ccc(C[n+]2c3ccccc3n3c4ccc(N)cc4ccc32)c(OC)c1OC,-22.5% (active)

row,SMILES,growth
1,O=C(O)c1ccccc1Nc1cccc(S(F)(F)(F)(F)F)c1,111% (inactive)
2,Fc1cnc(NC2CC2)nc1-c1cnc2ccc(N3CCOCC3)cn12,-29.6% (active)
3,O=C1/C(=C/c2ccc([N+](=O)[O-])s2)Oc2ccccc21,-34.1% (active)
4,Cc1cc(Br)c(N)c(Br)c1,98.3% (inactive)
5,N#CSCc1ccc(Cl)c(CSC#N)c1,51.5% (inactive)
6,COc1cc(C2CC(c3ccccc3)=NN2C=O)ccc1Oc1nc2c(c(=O)n(C)c(=O)n2C)n1C (stereo not given),63.9% (inactive)
7,CCCCCCCC[C@@H](O)CC(=O)N[C@@H](CC(N)=O)C(=O)N[C@@H](CCC(N)=O)C(=O)N[C@@H](CC(=O)c1cc(C)cc(O)c1C(=O)c1c(O)cccc1O)CC(C)C,3.34% (active)
8,C=C(C)[C@@H]1CC[C@]2(C(=O)N3CCN(C)CC3)CC[C@]3(C)[C@H](CC[C@@H]4[C@@]5(C)C/C(=C/c6ccco6)C(=O)C(C)(C)[C@@H]5CC[C@]43C)[C@@H]12,64.6% (inactive)
9,CN1CCN(C(=O)c2ccc(NC(=O)Nc3ccc(-c4nc(N5CCOCC5)c5cccn5n4)cc3)cc2)CC1,-60.7% (active)
10,CN(C)CCCn1c2c(c3ccc(-c4ccn[nH]4)cc3c1=O)C(=O)c1ccccc1-2,35% (inactive)
11,Cc1cc2c(C(C)C)c(O)c(O)c(C=NCCCCCCC(=O)O)c2c(O)c1-c1c(C)cc2c(C(C)C)c(O)c(O)c(C=NCCCCCCC(=O)O)c2c1O,30.4% (inactive)
12,Cn1cc(-c2noc(-c3cn(C)c4ncc(F)cc34)n2)c2ccccc21,36.2% (inactive)
13,CCCCc1ccc2nc(NC(=O)OC)[nH]c2c1,22.3% (inactive)
14,Clc1ccc(Sc2cnc(-c3ccccc3)o2)cc1,111% (inactive)
15,O=C(/C=C/c1ccc(Cl)cc1)c1ccc(O)c(CN2CCN(c3cc4c(cc3F)c(=O)c(C(=O)O)cn4C3CC3)CC2)c1,40.9% (inactive)
16,CC(Oc1ccc(C(=O)NS(=O)(=O)C(C)(C)C)cc1C(F)(F)F)c1ccc(Oc2ccccc2)cn1 (stereo not given),71.8% (inactive)
17,O=C(NCCN1CCOCC1)OCc1ccc2c(Cl)cc(Cl)c(O)c2n1,81.6% (inactive)
18,COc1cc(CSc2nc3ccc(Cl)cc3c(=O)n2-c2ccccc2)cc(OC)c1OC,57.4% (inactive)
19,COc1ccc(-c2nc3ccccc3n3cccc23)cc1,112% (inactive)
20,CCOC(=O)/C(=C(\C)N)C1CC(=O)NC1=O (stereo not given),92.3% (inactive)
